{"source": "paper PMC7819943", "about": "“Rice protein-binding microarrays: a tool to detect cis-acting elements near promoter regions in rice”", "note": "Over roughly 35,000 sequences, “fluorescence intensity (a.u.)” has its median near 10,000; the highest 2% begin near 52,000. The sample holds the highest values, similar sequences and a random draw of the others, so the mix is not that of the screen.", "data": [{"target": "T1, OsWOX13 (Oryza sativa, UniProt Q5QMM3 1-267)", "T1 sequence": "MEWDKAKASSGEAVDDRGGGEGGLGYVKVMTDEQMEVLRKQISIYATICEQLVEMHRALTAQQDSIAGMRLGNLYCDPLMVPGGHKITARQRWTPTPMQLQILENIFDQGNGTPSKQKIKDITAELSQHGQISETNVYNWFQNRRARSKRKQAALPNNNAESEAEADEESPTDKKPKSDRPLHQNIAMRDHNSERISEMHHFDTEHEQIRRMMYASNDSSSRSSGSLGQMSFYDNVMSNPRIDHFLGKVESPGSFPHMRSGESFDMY", "experiment": "protein-binding microarray (RPBM); PBS, 2% BSA, 51.3 ng/ul salmon testes DNA, 50 uM zinc acetate, 200 nM TF, 25 C, 1 h; high values mean tight binding", "details": "protein: recombinant; tags: N-terminal polyhistidine and DsRed monomer fusion (pET32a); label: CyDye5-dUTP incorporated in the synthesized complementary strand; 3' TTTTT single-stranded linker to array surface; dsDNA, one strand shown", "in_short": "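Transcription factors, each fused N-terminally to a polyhistidine tag and DsRed, were expressed in E. coli BL21-CodonPlus and purified on Ni–NTA. A custom Agilent array was made double-stranded by primer extension with Cy5-dUTP and blocked with 2% BSA. It was incubated with 200 nM protein in PBS, 2% BSA, salmon testes DNA and 50 µM zinc acetate at 25 °C for 1 h, then washed. The binding signal is per-feature fluorescence intensity (arbitrary units) read on an Axon 4000B scanner.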", "values": [{"sequence": "TTGCTGATTGTGAATGGTGGGTGCAAGGATACACTTTTCGCGGAGTCACCTAGTGCAG", "binding signal": "23900 fluorescence intensity (a.u.)"}, {"sequence": "GGGTCAGGGTGGGCGTGGATTGATATTTTAATACGAATAACGGAGTCACCTAGTGCAG", "binding signal": "10800 fluorescence intensity (a.u.)"}, {"sequence": "GTTTATGTTAGTGCTAGTGATTAGTACTTAAACATTCAGACGGAGTCACCTAGTGCAG", "binding signal": "4010 fluorescence intensity (a.u.)"}, {"sequence": "AAATCAATCTGATGGGCCGAATTGGAGGCCCATATCCGTGCGGAGTCACCTAGTGCAG", "binding signal": "8660 fluorescence intensity (a.u.)"}, {"sequence": "AAGAGTTTAAATTTTAAAATGATTTTATAAGTGGTTAACCCGGAGTCACCTAGTGCAG", "binding signal": "7500 fluorescence intensity (a.u.)"}, {"sequence": "AACTTATAAATTGATTTATAAGTCTAAATAAAGAGGCACCCGGAGTCACCTAGTGCAG", "binding signal": "55800 fluorescence intensity (a.u.)"}, {"sequence": "ATAACTAATAAATGATTGAATTAGATGAATAGGTAGTTTCCGGAGTCACCTAGTGCAG", "binding signal": "31000 fluorescence intensity (a.u.)"}, {"sequence": "AGTGATTAATTCATTCCAAAAGACAGTAGCGACATCTATTCGGAGTCACCTAGTGCAG", "binding signal": "20300 fluorescence intensity (a.u.)"}, {"sequence": "TCTGATAGCTTGTGAGGGTTTCATTCATCCTCTGCTAGTGCGGAGTCACCTAGTGCAG", "binding signal": "6630 fluorescence intensity (a.u.)"}, {"sequence": "TTTAGATAATTAATATTTAAATAATTATACTCTCGTTTTGCGGAGTCACCTAGTGCAG", "binding signal": "29600 fluorescence intensity (a.u.)"}, {"sequence": "GAACTAATTGATACATTAGCCACTTGATGAGCTCCTCTCCCGGAGTCACCTAGTGCAG", "binding signal": "58600 fluorescence intensity (a.u.)"}, {"sequence": "GTACATGAATTTTGATTAATTGCTAATTTTACATATGGATCGGAGTCACCTAGTGCAG", "binding signal": "26000 fluorescence intensity (a.u.)"}, {"sequence": "ATCTTAATTTACCTTTCACTGCATCTAATATGTCACTTTGCGGAGTCACCTAGTGCAG", "binding signal": "20700 fluorescence intensity (a.u.)"}, {"sequence": "AATAATTAATTAATCATAGCTTGCAACTGCATATGTAGGGCGGAGTCACCTAGTGCAG", "binding signal": "56700 fluorescence intensity (a.u.)"}, {"sequence": "AAATTTATAATTTTACAATAAATTTGATATTAAATTTGTACGGAGTCACCTAGTGCAG", "binding signal": "12300 fluorescence intensity (a.u.)"}, {"sequence": "AATACTTGCAAATTAGCTAACTAGTTCTCCTAATTGAGCCCGGAGTCACCTAGTGCAG", "binding signal": "9350 fluorescence intensity (a.u.)"}, {"sequence": "AGGCACTAAAATAATCTAATTGATTAACTAATCGGTCACCCGGAGTCACCTAGTGCAG", "binding signal": "25300 fluorescence intensity (a.u.)"}, {"sequence": "ATCTGGCAATAATTTACAATTAATTGATACCTTATTGCCTCGGAGTCACCTAGTGCAG", "binding signal": "54800 fluorescence intensity (a.u.)"}, {"sequence": "TGCTAACTTGAGATGAATGTCGAACTCCTAATTGCAGCTCCGGAGTCACCTAGTGCAG", "binding signal": "3470 fluorescence intensity (a.u.)"}, {"sequence": "CATGACAGCGTGCTTGGATCAACCGCTTTTGTCTTCTCCACGGAGTCACCTAGTGCAG", "binding signal": "3780 fluorescence intensity (a.u.)"}, {"sequence": "ATTGATAAGCCTAATTTAGACATCAAACCAAACCAGCCCTCGGAGTCACCTAGTGCAG", "binding signal": "14300 fluorescence intensity (a.u.)"}, {"sequence": "TTGATCATGATGATATTTAATTTGTTTAGATCACACACTACGGAGTCACCTAGTGCAG", "binding signal": "10200 fluorescence intensity (a.u.)"}, {"sequence": "ATTCCTAAAATTATATGAATTTATGAGAAATTACGTAATGCGGAGTCACCTAGTGCAG", "binding signal": "4300 fluorescence intensity (a.u.)"}, {"sequence": "ATGGAATCAGTAATTAACTAGAAATAAATTAATACTCCTACGGAGTCACCTAGTGCAG", "binding signal": "9880 fluorescence intensity (a.u.)"}, {"sequence": "TGGCAATGATTTATACTTCAATCATAATTGTTTGCTTAGGCGGAGTCACCTAGTGCAG", "binding signal": "24000 fluorescence intensity (a.u.)"}, {"sequence": "TTAGCTATCACAGACACAATCACACAACGATGGTAAAACACGGAGTCACCTAGTGCAG", "binding signal": "6740 fluorescence intensity (a.u.)"}, {"sequence": "CCAAATTTGGTAATTTAGAATTTGAACTAGCGTGAGAAAACGGAGTCACCTAGTGCAG", "binding signal": "19800 fluorescence intensity (a.u.)"}, {"sequence": "TCACTGTTATTTAATTATATATATATATATATATTCATGCCGGAGTCACCTAGTGCAG", "binding signal": "8880 fluorescence intensity (a.u.)"}, {"sequence": "AGAATGGTGATTAACTATTGGTGTTAATTAATTTGCTGCACGGAGTCACCTAGTGCAG", "binding signal": "31000 fluorescence intensity (a.u.)"}, {"sequence": "AGGGTAATTACACATTTAACCCTATTTTAAGGTCTAACTACGGAGTCACCTAGTGCAG", "binding signal": "18400 fluorescence intensity (a.u.)"}, {"sequence": "ATTAATTAATTAACCTCTAACATTTAACTAATGCAGGTAACGGAGTCACCTAGTGCAG", "binding signal": "56900 fluorescence intensity (a.u.)"}, {"sequence": "ATTAATTAAAATCGCGCCCAATTAATCATTTAATCCATCCCGGAGTCACCTAGTGCAG", "binding signal": "40700 fluorescence intensity (a.u.)"}, {"sequence": "TTATGCATTAACAACGTAACTAATTTAATTTGATTAGTTTCGGAGTCACCTAGTGCAG", "binding signal": "24000 fluorescence intensity (a.u.)"}, {"sequence": "TGTGATTGGTAATTGCCGAACTATTTGAAAATGGTGCGTGCGGAGTCACCTAGTGCAG", "binding signal": "62300 fluorescence intensity (a.u.)"}, {"sequence": "GACATTAATTAATTTAAATTAACGCTCACTGTTCATCGCCCGGAGTCACCTAGTGCAG", "binding signal": "65500 fluorescence intensity (a.u.)"}, {"sequence": "ACCAATTATAAACACAAGTTAATGGGCAAATGACATGGAACGGAGTCACCTAGTGCAG", "binding signal": "11500 fluorescence intensity (a.u.)"}, {"sequence": "TTAATTTACCGGATTCAATATTCCATATTTAGAAGTCACCCGGAGTCACCTAGTGCAG", "binding signal": "3350 fluorescence intensity (a.u.)"}, {"sequence": "CATGACATCGTCATTGACCGTGTCATCGTCAAGATGGATGCGGAGTCACCTAGTGCAG", "binding signal": "4420 fluorescence intensity (a.u.)"}, {"sequence": "AATAAAAGATTATCATATCTAAATAGAAGATATACCATCTCGGAGTCACCTAGTGCAG", "binding signal": "4160 fluorescence intensity (a.u.)"}, {"sequence": "AAACCAATTTCAATTACCAATTACTCCCTAATATTAGCTACGGAGTCACCTAGTGCAG", "binding signal": "18900 fluorescence intensity (a.u.)"}, {"sequence": "GATCAAAAGAAATTTGCCAAATTTACTGCTTTGTGATGGGCGGAGTCACCTAGTGCAG", "binding signal": "3610 fluorescence intensity (a.u.)"}, {"sequence": "ATGGACTAATTATGCTCAAAAGATTCGTCTCACGATTTACCGGAGTCACCTAGTGCAG", "binding signal": "16800 fluorescence intensity (a.u.)"}]}]}
